Assay results reported in PubChem BioAssay (NCI).
Where “and” joins values, the source holds several entries; their conditions need not be identical. Equal entries are not always repeated. Compounds without any hit were thinned out: in the full panel of roughly 83,000, 20% have a hit.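 Interpretation: 100, growth as untreated; towards 0, rising growth inhibition; 0, no net growth; 0 to -100, cell death. Compounds scoring below 10 were considered active.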 A number with no mark means an inactive call. Calls of active or inactive are those of the source.

Legend:
Test in all cases: NCI-60 one-dose screen, 48 h (100 = growth as untreated, 0 = no growth, -100 = all killed)
Conditions in all cases: 10 µM unless noted
DU-145 prostate = tested on: DU-145 prostate
K-562 leukemia = tested on: K-562 leukemia
MALME-3M melanoma = tested on: MALME-3M melanoma
MDA-MB-231 breast = tested on: MDA-MB-231 breast
RXF 393 renal = tested on: RXF 393 renal
SF-268 CNS = tested on: SF-268 CNS
SF-295 CNS = tested on: SF-295 CNS
SF-539 CNS = tested on: SF-539 CNS
UACC-257 melanoma = tested on: UACC-257 melanoma
M14 melanoma = tested on: M14 melanoma

Structure (SMILES) | growth (DU-145 prostate) | growth (K-562 leukemia) | growth (MALME-3M melanoma) | growth (MDA-MB-231 breast) | growth (RXF 393 renal) | growth (SF-268 CNS) | growth (SF-295 CNS) | growth (SF-539 CNS) | growth (UACC-257 melanoma) | growth (M14 melanoma)
FC(F)(F)c1cc2c(Cl)ncnc2n1CCC1CCOCC1 | -99.6% (active) | -26.3% (active) | 79.2% | 0.4% (active) | 57.8% | -71.1% (active) | 70.8% | 70.8% | 37.6% | -83.5% (active)
O=C(Nc1ccc(S(=O)(=O)N2CCCCC2)cc1)C(Cl)Cl | 104% | 111% | 99.3% | 109% | 115% | 105% | 106% | 107% | 101% | 112%
N#CCc1nnc(NC(=O)c2ccc(-n3c(=O)[nH]c4ccccc4c3=O)cc2)s1 | 128% | 101% | 95.3% | 95.5% | 112% | 115% | 93.6% | 97.9% | 104% | 108%
COc1cc2cc(C(=O)N3C[C@@H](CCl)c4c3cc(OC(=O)N(C)CCSSCCN3CCOCC3)c3ccccc43)[nH]c2c(OC)c1OC | -10.3% (active) | 2.13% (active) | -83.7% (active) | -20.2% (active) | -86.6% (active) | 0.895% (active) | -11.3% (active) | -72% (active) | -8.65% (active) | -81.4% (active)
CCN1CCN(Cc2ccc(C(=O)Nc3cccc(Nc4ccc5c(OC)cccc5n4)c3)cc2C(F)(F)F)CC1 | -57.9% (active) | 0.423% (active) | -94.8% (active) | -94% (active) | -93.3% (active) | -19.1% (active) | -95.3% (active) | -100% (active) | -82.8% (active) | -74.8% (active)
CCCCNC(=S)Nc1ccc(OCc2nc3ccc(Cl)cc3[nH]2)cc1 | 26.3% | 11.1% | 41.2% | 10.5% | -1.67% (active) | 48.3% | 67.6% | 28.4% | 56.9% | 39.1%
O=C(OCCOCCO)N(c1cccc(Br)c1)c1nc(SCCN2CCOCC2)nc2c1cnn2CC(Cl)c1ccc(Br)cc1 (stereo not given) | 41.3% | 2.12% (active) | -29.1% (active) | 1.49% (active) | -30% (active) | 5.17% (active) | -66.6% (active) | -25.2% (active) | 2.33% (active) | -14.1% (active)
CC(C)(C)OC(=O)N1CCC2(CC1)Oc1ccccc1[C@H]1CC(c3ccc(Br)cc3)=NN12 | 93.1% | 36.1% | 90% | 63% | 86.2% | 55.9% | 52.5% | 88.8% | 99.3% | 87.3%
CC[C@]12C=CCN3CC[C@@]4(c5ccc(OC)cc5N(C)[C@H]4[C@@](O)(C(=O)OC)[C@@H]1OC(=O)CCC[P+](c1ccc(OC)cc1)(c1ccc(OC)cc1)c1ccc(OC)cc1)[C@@H]32 | -75.4% (active) | -1.75% (active) | -97.8% (active) | -97% (active) | -92.6% (active) | -34.3% (active) | -93.7% (active) | -98.9% (active) | -93.5% (active) | -88.4% (active)
CCOc1ccccc1NC(=O)N/C(N)=N/c1nc2ccccc2s1 | -4% (active) | 10.1% | 42% | 0.962% (active) | 48.7% | 27.3% | 3.78% (active) | -27.7% (active) | 52.2% | 13.4%
COc1ccc(/C=C/c2nc3ccccc3c(=O)n2CC(=O)Nc2ccccc2)cc1 | 78% | 84.5% | 61.1% | -19.5% (active) | -54.7% (active) | 54.5% | 12.5% | 32.4% | 93.5% | 46.4%
O=C(NNC(=O)c1ccc(OCc2nc3ccc(Cl)cc3[nH]2)cc1)Nc1ccc(Cl)c(C(F)(F)F)c1 | 65.7% | 39.1% | 45.7% | 17.4% | 67.3% | 78.2% | 84.9% | 39.3% | 73% | 79.2%
COc1ccc([C@H]2C(C(=O)c3ccc(Cl)cc3)C3(N[C@@H]2c2ccccc2)C(=O)Nc2ccccc23)cc1 (stereo not given in full) | 52% | 18.8% | 32.2% | 25.8% | 15.8% | 37.3% | 15.2% | 34.5% | 44% | 53%
N#CC1=C(c2ccco2)Nc2c(c(-c3ccccc3)nn2-c2ccccc2)C12C(=O)Nc1ccc(Br)cc12 (stereo not given) | 70.5% | 21.2% | 90.7% | 33.2% | 70.2% | 49.1% | 72.5% | -33% (active) | 73.1% | 42%
COc1ccc(N=Nc2c(N)nn3c(-c4ccc(F)cc4)ccnc23)cc1 | 79.9% | 71.9% | 40.4% | 77.2% | 106% | 83.5% | 87.7% | 67.5% | 81.8% | 51.3%
COc1ccc2ccccc2c1/C=C1\SC(=Nc2ccc(O)cc2)NC1=O | 35.2% | 7.49% (active) | 30.1% | 15.1% | -1.11% (active) | 37.9% | 10.7% | -21.7% (active) | 37.8% | 6.7% (active)
CN1CCN(C(=O)Oc2cc3c(c4ccccc24)[C@H](CCl)CN3C(=O)c2cc3cc(OCCCN4CCC4)ccc3[nH]2)[C@@H]2CSSC[C@H]21 | -31.6% (active) | -4.46% (active) | -55.1% (active) | -9.52% (active) | -71.1% (active) | -10.3% (active) | -7.45% (active) | -58.8% (active) | -21% (active) | -74.7% (active)
CC1=NN(C2=NC(=O)C(CC(=O)Nc3ccccc3C(F)(F)F)S2)C(c2ccc(N(C)C)cc2)C1 (stereo not given) | 63.6% | 28.3% | 61.8% | 66% | 11.6% | 47.4% | 41.3% | 40.2% | 58.1% | 47.7%
COc1ccc(Nc2nnc(-c3c[nH]c4ccccc34)o2)cc1 | 95.8% | 68.1% | 79.5% | 64.7% | 104% | 71.9% | 98% | 69.7% | 95.9% | 97.7%
Cc1nc(Nc2ccccn2)sc1C1=NNC(c2ccccc2F)C1 (stereo not given) | 67.4% | 15.1% | 63.8% | 47.5% | 87.5% | 78.2% | 39.6% | 32.4% | 83.2% | 52.6%
Cn1cc(-c2cc(N)n3nc(-c4c[nH]c5ccc(F)cc45)cc3n2)c2cc(Br)cnc21 | 69.9% | -69% (active) | 75.6% | 13.2% | 11.7% | 89.3% | 69.6% | 52.8% | 84.6% | 55.4%
NC1(c2ccc(-c3ccc4ncnc(NCc5ccccc5)c4c3)cn2)COC1 | 105% and 97.7% | 114% and 100% | 106% | 105% and 106% | 103% and 101% | 111% and 113% | 102% and 101% | 101% and 104% | 120% and 109% | 134% and 114%
COc1ccccc1NC(=O)c1ccc(NC(=O)CCl)s1 | 41.1% | -8.7% (active) | -4.74% (active) | -58% (active) | -56.5% (active) | 22.3% | 31.9% | -14.1% (active) | 10.6% | -74.7% (active)
COc1ccc(SC2c3cc(OC)ccc3Oc3nc(N)c(C#N)c(N)c32)cc1 (stereo not given) | 99.1% | 65.7% | 91.3% | 82.1% | 62% | 78.8% | 55.2% | 78% | 120% | 79.7%
CCCCCCCCc1ccc(C(=O)Nc2ccc(C)cc2C(=O)O)cc1 | 95% | 59.4% | 92.2% | 96.9% | 110% | 96% | 51.1% | 100% | 95.8% | 104%
COc1ccc(-c2nc3ccc(-c4nnc(SCc5ccccc5)o4)cc3[nH]2)cc1OC | 17.2% | 56.8% | 15.9% | -34.4% (active) | -34.1% (active) | 35.2% | 55.4% | -44.5% (active) | 78.4% | 40.7%
